This is part of a sample that, as a whole, favours compounds with a hit. Of some 83,000 tested, about 20% had one in any assay.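 Assay: single dose, 48 h. Readout: percent growth (0 = no net growth; negative = cell death). Active: <10.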 Unmarked numbers belong to inactive results. The source made the active and inactive calls.

Some test systems named below: SR leukemia; RPMI-8226 leukemia; OVCAR-8 ovarian; OVCAR-5 ovarian; OVCAR-4 ovarian; SK-OV-3 ovarian; IGROV1 ovarian; OVCAR-3 ovarian; NCI/ADR-RES ovarian; HS 578T breast.
What all share (assay): NCI-60 one-dose screen, 48 h (100 = growth as untreated, 0 = no growth, -100 = all killed)
Common to all, as to conditions: 10 µM unless noted

Turning to `CCCC[n+]1ccc(SCC(=O)n2ccc3ccccc32)c2ccccc21`, the growth in the assay with SR leukemia was 56.3%; in the assay with RPMI-8226 leukemia it was 59.5%; in the assay on OVCAR-8 ovarian, 92.7%; with OVCAR-5 ovarian it was 103%; with OVCAR-4 ovarian, 72.1%; with SK-OV-3 ovarian, 88.9%. The growth is 83.3% with IGROV1 ovarian, 91.8% with OVCAR-3 ovarian and 110% in the assay with NCI/ADR-RES ovarian.
Consider `COC(=O)CCSC1=C(C)C(=O)c2ccccc2C1=O`, for which the growth with SR leukemia was 71%; in the assay on RPMI-8226 leukemia, 45.3%; in the assay with OVCAR-8 ovarian, 85.8%; with OVCAR-5 ovarian, 104%; in the assay on OVCAR-4 ovarian, 75.6%; in the assay with SK-OV-3 ovarian, 97.7%. The growth is 80.8% with IGROV1 ovarian, 69% in the assay with OVCAR-3 ovarian, 91.8% with HS 578T breast and 83.5% in the assay on NCI/ADR-RES ovarian.
For `c1ccc(-c2cn3c(-c4c[nH]c5ccccc45)csc3n2)cc1`, the growth is 61.7% in the assay on SR leukemia; 31.2% in the assay with RPMI-8226 leukemia; 65.5% with OVCAR-8 ovarian; 87.8% with OVCAR-5 ovarian; 61.9% in the assay with OVCAR-4 ovarian; 87.3% in the assay on SK-OV-3 ovarian. Further, the growth with IGROV1 ovarian was 62.2%; in the assay with HS 578T breast, 68.9%.
`C#CCOc1ccc(/C=N/Nc2nc(-c3ccc(OC)cc3)cs2)cc1`: the growth in the assay with SR leukemia was 47%; with RPMI-8226 leukemia, 53.3%; with OVCAR-8 ovarian it was 84.9%; in the assay on OVCAR-5 ovarian, 104%; with OVCAR-4 ovarian it was 53.1%; in the assay on SK-OV-3 ovarian, 99.6%. The growth is 96.6% in the assay on IGROV1 ovarian and 94% in the assay on HS 578T breast.
Turning to `C/C(=N\NC(=O)/C=C/CC(=O)O)c1nnn(-c2ccc([N+](=O)[O-])cc2)c1C`, the growth in the assay on SR leukemia is 95.4%; with RPMI-8226 leukemia, 101%; in the assay on OVCAR-8 ovarian, 101%; in the assay on OVCAR-5 ovarian, 108%; with OVCAR-4 ovarian, 106%; in the assay on SK-OV-3 ovarian, 106%. Besides, the results for the growth with IGROV1 ovarian, in the assay with HS 578T breast and in the assay on NCI/ADR-RES ovarian were 103%, 116% and 102%, respectively.
For `CN1CCN(c2ccc(Nc3nc(NCCCNS(=O)(=O)c4ccc(Cl)cc4)c4sccc4n3)cc2)CC1`, the growth with SR leukemia is 5.77% (active); in the assay on RPMI-8226 leukemia it was 4.97% (active); in the assay with OVCAR-8 ovarian it was 17%; in the assay with OVCAR-5 ovarian, 39.5%; with OVCAR-4 ovarian, -0.0486% (active); with SK-OV-3 ovarian it was 54.1%. The figures for the growth in the assay with IGROV1 ovarian, in the assay with OVCAR-3 ovarian and with NCI/ADR-RES ovarian were 25.9%, -6.9% (active) and 47.7%, respectively.
Regarding `Cc1ccc(/C=N/Nc2nc(Nc3ccccc3)nc(Nc3ccc(S(N)(=O)=O)cc3)n2)cc1`, the growth is 35.5% with SR leukemia; 44% with RPMI-8226 leukemia; 69.2% in the assay on OVCAR-8 ovarian; 84.5% in the assay with OVCAR-5 ovarian; 69.6% in the assay on OVCAR-4 ovarian; 110% in the assay with SK-OV-3 ovarian. For the same molecule, the growth in the assay with IGROV1 ovarian is 53.4%; with HS 578T breast, 62.9%.
With `O=C1C(SCc2ccccc2)=C(Cl)CN1c1ccccc1`, the growth in the assay on SR leukemia is 18.5%; in the assay on RPMI-8226 leukemia, 83.9%; with OVCAR-8 ovarian, 101%; with OVCAR-5 ovarian it was 97.5%; in the assay with OVCAR-4 ovarian, 103%; in the assay with SK-OV-3 ovarian it was 126%. Further, the figures for the growth in the assay with IGROV1 ovarian, with HS 578T breast and with NCI/ADR-RES ovarian were 103%, 104% and 102%, respectively.
In the case of `N#C/C(=C\c1ccc(-c2ccc(Cl)c(Cl)c2)o1)C(=O)Nc1ncc(Cc2ccc(Cl)cc2)s1`, the growth was 16% in the assay with SR leukemia; 67.4% in the assay on RPMI-8226 leukemia; 19.9% in the assay on OVCAR-8 ovarian; 45.7% with OVCAR-5 ovarian; -15.1% (active) with OVCAR-4 ovarian; 81.2% in the assay with SK-OV-3 ovarian. Besides, the growth in the assay on IGROV1 ovarian was 26.2%; in the assay with HS 578T breast, -7.83% (active).
`O=c1nc(Nc2ccc([N+](=O)[O-])cc2O)sc2ccccc12`: the growth with SR leukemia is 24.2%; with RPMI-8226 leukemia it was 3.35% (active); in the assay with OVCAR-8 ovarian, 24.1%; in the assay with OVCAR-5 ovarian it was 47.4%; in the assay on OVCAR-4 ovarian, 36.9%; in the assay on SK-OV-3 ovarian, 49.2%. Also, the growth in the assay on IGROV1 ovarian was 33.2%; with OVCAR-3 ovarian, 14%; in the assay on NCI/ADR-RES ovarian, 22.5%.
Take `O=C(O)CC1CCN(c2ccc3nnc(Cl)n3n2)CC1`: the growth in the assay on SR leukemia was 110%; with RPMI-8226 leukemia, 111%; in the assay on OVCAR-8 ovarian, 104%; in the assay on OVCAR-5 ovarian, 97.3%; in the assay on OVCAR-4 ovarian, 108%; with SK-OV-3 ovarian, 96.2%. Moreover, the growth with IGROV1 ovarian and with HS 578T breast was 102% throughout.
On to `O=C(/C=C/c1ccccc1)c1cccc(O)c1`, for which the growth is 67.5% with SR leukemia; -17.9% (active) in the assay on RPMI-8226 leukemia; 92.3% with OVCAR-8 ovarian; 101% in the assay on OVCAR-5 ovarian; 105% with OVCAR-4 ovarian; 107% in the assay on SK-OV-3 ovarian. The results for the growth in the assay on IGROV1 ovarian, in the assay with OVCAR-3 ovarian and in the assay on NCI/ADR-RES ovarian were 97.8%, 106% and 107%, respectively.
For `NC(N)=NS(=O)(=O)c1ccc(N=Nc2c(N)nn(-c3ccc([N+](=O)[O-])cc3[N+](=O)[O-])c2N)cc1`, the growth with SR leukemia is 107%; in the assay on RPMI-8226 leukemia it was 99.1%; with OVCAR-8 ovarian it was 100%; in the assay with OVCAR-5 ovarian, 106%; in the assay with OVCAR-4 ovarian it was 104%; in the assay on SK-OV-3 ovarian, 91.4%. The growth in the assay with IGROV1 ovarian is 103%; in the assay on HS 578T breast it was 97.9%; in the assay with NCI/ADR-RES ovarian it was 99.3%.
Turning to `CCc1cc2c(cc1Cl)nc1c(=O)[nH]c(=O)nc-1n2CCOCC(C)C`, the growth in the assay on SR leukemia is 22.7%; with RPMI-8226 leukemia, 66.6%; with OVCAR-8 ovarian it was 59.2%; with OVCAR-5 ovarian, 120%; in the assay on OVCAR-4 ovarian, 44.1%; in the assay on SK-OV-3 ovarian, 111%. Besides, the growth in the assay with IGROV1 ovarian is 58.6%; in the assay with HS 578T breast, 98.2%; in the assay with NCI/ADR-RES ovarian it was 74.1%.
On to `CCN(CC)c1ccc(/C=N/NC(=O)c2ccc(NS(C)(=O)=O)cc2)cc1`, for which the growth in the assay with SR leukemia is 13.5%; with RPMI-8226 leukemia, 42%; in the assay on OVCAR-8 ovarian, 9.7% (active); in the assay with OVCAR-5 ovarian it was 49.4%; in the assay with OVCAR-4 ovarian, 35.6%; with SK-OV-3 ovarian, 35.4%. In addition, the growth in the assay with IGROV1 ovarian was 21.2%; in the assay on HS 578T breast it was 65.6%; in the assay on NCI/ADR-RES ovarian, 58.3%.

Values taken from PubChem BioAssay (NCI).
